Sampled rows, rich in hits. Any-hit rate of the full collection: about 1.3%.
NCOA3 inh: inhibits human SRC3 coactivator. Q9Y6Q9. HEK293 GAL4-SRC3 luciferase reporter, luminescence. inhibition, % at 3.6 µM. hit rate 0.17% among 360,000;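 active means inhibition above a per-campaign cutoff, the mean of all compounds plus 3 SD, cut at about 60% in these data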;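 further: higher means less SRC3-driven luciferase light from the GAL4 reporter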
Target sequence (Q9Y6Q9 whole entry, looked up, the tested form may be a part): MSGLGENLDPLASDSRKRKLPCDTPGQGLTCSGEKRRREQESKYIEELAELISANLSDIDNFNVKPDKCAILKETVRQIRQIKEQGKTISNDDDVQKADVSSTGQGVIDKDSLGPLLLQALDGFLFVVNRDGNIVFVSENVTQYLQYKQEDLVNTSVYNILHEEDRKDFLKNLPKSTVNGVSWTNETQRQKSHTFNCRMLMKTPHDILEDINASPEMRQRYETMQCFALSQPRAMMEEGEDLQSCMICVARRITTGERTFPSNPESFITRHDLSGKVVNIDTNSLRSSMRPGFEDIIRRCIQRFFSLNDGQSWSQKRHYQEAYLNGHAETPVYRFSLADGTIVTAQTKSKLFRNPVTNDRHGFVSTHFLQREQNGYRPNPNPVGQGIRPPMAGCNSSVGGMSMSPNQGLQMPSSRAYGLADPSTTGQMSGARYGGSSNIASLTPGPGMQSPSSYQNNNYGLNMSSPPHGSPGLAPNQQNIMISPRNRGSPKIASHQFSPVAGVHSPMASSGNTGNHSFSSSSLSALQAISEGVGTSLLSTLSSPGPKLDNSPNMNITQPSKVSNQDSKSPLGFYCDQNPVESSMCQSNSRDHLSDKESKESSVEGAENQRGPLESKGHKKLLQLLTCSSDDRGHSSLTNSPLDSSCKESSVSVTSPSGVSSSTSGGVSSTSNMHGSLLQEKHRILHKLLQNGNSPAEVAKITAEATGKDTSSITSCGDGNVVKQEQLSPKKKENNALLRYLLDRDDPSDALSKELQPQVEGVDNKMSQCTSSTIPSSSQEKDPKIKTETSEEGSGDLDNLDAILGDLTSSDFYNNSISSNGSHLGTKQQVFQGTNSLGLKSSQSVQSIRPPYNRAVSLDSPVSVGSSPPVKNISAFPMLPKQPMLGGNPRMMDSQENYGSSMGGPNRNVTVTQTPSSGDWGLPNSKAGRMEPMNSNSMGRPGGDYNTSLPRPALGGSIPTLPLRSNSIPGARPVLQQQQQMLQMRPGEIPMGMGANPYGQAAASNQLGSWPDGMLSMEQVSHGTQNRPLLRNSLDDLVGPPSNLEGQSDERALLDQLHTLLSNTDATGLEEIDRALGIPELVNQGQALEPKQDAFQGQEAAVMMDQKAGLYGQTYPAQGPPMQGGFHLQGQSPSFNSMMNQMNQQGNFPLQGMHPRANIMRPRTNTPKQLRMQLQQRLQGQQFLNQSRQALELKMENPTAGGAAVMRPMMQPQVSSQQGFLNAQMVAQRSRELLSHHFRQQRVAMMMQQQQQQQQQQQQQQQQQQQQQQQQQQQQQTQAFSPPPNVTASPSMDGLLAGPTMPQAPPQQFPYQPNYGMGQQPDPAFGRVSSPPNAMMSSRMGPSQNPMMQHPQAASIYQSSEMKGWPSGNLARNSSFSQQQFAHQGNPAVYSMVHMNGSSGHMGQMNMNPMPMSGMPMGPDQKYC
SRC2 inh: human SRC2 (NCOA2) inhibition; HEK293 GAL4-SRC2 luciferase reporter, luminescence; inhibition, % at 9 µM; hit rate 0.17% among 370,000;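 active means inhibition above the mean inhibition of all tested compounds plus 3 SD, set per campaign, cut at about 52% in these data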
Gli-Sufu antag: blocks Gli-Sufu signaling in a luciferase reporter | hit rate 0.74% among 340,000 | Sufu-KO-LIGHT fibroblasts, Gli luciferase reporter luminescence | inhibition, % at 5 µM | AID 588413;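 active means inhibition above about 55%, limit read from the data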
NR5A2 inv ag: inverse agonists of human LRH-1 (NR5A2); inhibition, % at 3.6 µM; AID 602396; HEK293T StAR-luciferase reporter, LRH-1 transfected, 24 h; hit rate 0.13% among 360,000;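 active means inhibition above the mean inhibition of all tested compounds plus 3 SD, cut at about 73% in these data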
NR2F2 inh: inhibitors of human COUP-TFII (NR2F2) | HEK293T NGFI-A luciferase reporter, luminescence | inhibition, % at 8.6 µM | hit rate 0.7% among 370,000;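 active means inhibition above a per-plate cutoff, mean inhibition of test wells between control levels plus 3 SD, cut at about 38% in these data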;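 further: cells cotransfected with COUP-TFII expression vector driving the NGFI-A reporter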
NCOA1 inh: human NCOA1 inhibition; Q15788; inhibition, % at 3.6 µM; HEK293 GAL4-SRC1 luciferase reporter, luminescence; hit rate 0.12% among 360,000;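 active means inhibition above the campaign mean plus 3 SD, with each screening campaign given its own cutoff, cut at about 60% in these data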
Gli antag conf: Gli-SUFU antagonism confirmation, single concentration | inhibition, % at 5 µM | Sufu-KO-LIGHT cells, Gli luciferase reporter, luminescence | hit rate 40% among 2,500 | shares compounds with Gli-Sufu antag;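 active means mean inhibition at 5 µM reaching about 45%, limit read from the data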
Gli cytotox: counter-screen for Gli-SUFU antagonists: cytotoxicity; shares compounds with Gli-Sufu antag; Sufu-KO-LIGHT cells cytotoxicity, ATP luminescence; cytotoxicity, % at 5 µM; hit rate 32% among 2,500; AID 651994;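 active means mean cytotoxicity at 5 µM above about 25%, limit read from the data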;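 further: cells exposed to compound overnight for roughly 16 to 18 hours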
Wnt3a cs: inhibits Wnt3a reporter, counter-screen for Gli-SUFU antagonists. AID 651995. shares compounds with Gli-Sufu antag. hit rate 20% among 2,500. Wnt-LIGHT cells, Wnt3a-driven luciferase reporter, luminescence. inhibition, % at 6.25 µM;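 active means mean inhibition above about 25%, limit read from the data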
Each line names hits and unclear results; the compound was inactive in the other large screens (follow-up assays come after a bar, where shown).

COc1cc(NC(=O)C(OC(=O)CNC(=O)c2ccccc2)c2ccccc2)cc(C(F)(F)F)c1 (stereo not drawn)	none (no result: NCOA3 inh, SRC2 inh, Gli-Sufu antag, NR5A2 inv ag, NCOA1 inh)
CC(C)[C@@H]1OC(=O)[C@@H]2CCCN2C(=O)[C@H](C)OC(=O)[C@H](C)[C@@H](C(C)C)NC(=O)[C@@H]2CCCN2C(=O)[C@H]([C@H](C)Cc2ccccc2)NC(=O)[C@@H]2CCCN2C(=O)[C@@H](C(C)C)N(C)C1=O	none (no result: NCOA3 inh, SRC2 inh, Gli-Sufu antag, NR5A2 inv ag, NCOA1 inh)
COc1ccc(S(=O)(=O)Nc2ccc(F)cc2F)cc1C(=O)N1CCOCC1	Gli-Sufu antag 61 | Gli antag conf inactive | Gli cytotox inactive | Wnt3a cs inactive
CCN(CC)C(=O)CC[C@H]1CC[C@]2(CCCN(C(=O)c3ccc4ccccc4n3)C2)O1	none (no result: NCOA3 inh, Gli-Sufu antag, NR5A2 inv ag, NCOA1 inh)
O=C(NNC(=O)c1cccc(Cl)c1)NNC(=O)c1cccc(Cl)c1	none | Gli antag conf inactive | Gli cytotox inactive | Wnt3a cs inactive
CCCCCCCCN1CCS(=O)(=O)N(Cc2ccc(OC)cc2)C(C(=O)OC)C1 (stereo not drawn)	none (no result: NCOA3 inh, Gli-Sufu antag, NR5A2 inv ag, NCOA1 inh)
O=S(=O)(O)c1cccc2c(N=Nc3ccc(O)c4ncccc34)cccc12	none (no result: SRC2 inh, NR2F2 inh)
C[C@@H]1OC(c2ccccc2)N(C)[C@H]2C[C@H]3c4[nH]c5cccc(-c6ccccc6)c5c4CCN3C[C@@H]12 (stereo partly drawn)	none (no result: NCOA3 inh, Gli-Sufu antag, NR5A2 inv ag, NCOA1 inh)
CC(=O)NC(c1ccc2ccccc2c1)c1ccc2cccnc2c1O (stereo not drawn)	Gli-Sufu antag 92, NR5A2 inv ag 90 | Gli antag conf 83 | Gli cytotox 40 | Wnt3a cs 78
c1ccc2c(Nc3ccc4c(c3)OCCO4)c3c(nc2c1)CCCC3	none | Gli antag conf inactive | Gli cytotox inactive | Wnt3a cs inactive
COc1ccc(C(=O)Nc2ccc3nc(N4CCOCC4)sc3c2)cc1OC	none
CCCCCCCCN1C(=O)N2Cc3ccccc3C2CS1(=O)=O (stereo not drawn)	none (no result: NCOA3 inh, Gli-Sufu antag, NR5A2 inv ag, NCOA1 inh)
COc1ccc(C(=O)OCCN2CCN(C3CN(Cc4cn(Cc5cccc(F)c5)nn4)S(=O)(=O)C3)CC2)cc1OC (stereo not drawn)	none (no result: NCOA3 inh, Gli-Sufu antag, NR5A2 inv ag, NCOA1 inh)
COc1cnc(SCC(=O)O)[nH]c1=O	Gli-Sufu antag 62 | Gli antag conf inactive | Gli cytotox inactive | Wnt3a cs inactive
O=C(Nc1cc(Sc2ccccn2)cc([N+](=O)[O-])c1)c1ccc(Cl)cc1	none | Gli antag conf inactive | Gli cytotox inactive | Wnt3a cs inactive
COc1ccccc1N/C=C/c1onc(C)c1[N+](=O)[O-]	none
O=C(c1cc2ccccc2[nH]1)N1CCOCC1	none
COc1ccccc1NCC(=O)n1nc(C)cc1C	none | Gli antag conf inactive | Gli cytotox inactive | Wnt3a cs inactive
N#C/C(=N\Nc1ccc(Cl)cc1)C(N)=S	Gli-Sufu antag 60 | Gli antag conf 59 | Gli cytotox inactive | Wnt3a cs 32
C=CCN1C(=O)/C(=C\c2ccc(Cl)cc2)N=C1SCC(=O)NCCC	Gli-Sufu antag 56 | Gli antag conf inactive | Gli cytotox inactive | Wnt3a cs inactive
Cc1cc(C(=O)NC2CCCN(Cc3ccc(Cl)cc3)C2)n(C)n1 (stereo not drawn)	Gli-Sufu antag 57 | Gli antag conf inactive | Gli cytotox inactive | Wnt3a cs inactive
COc1ccc(OCC(=O)NC2CCCN(Cc3ccc(Cl)cc3)C2)cc1 (stereo not drawn)	none | Gli antag conf inactive | Gli cytotox inactive | Wnt3a cs inactive
O=C(Nc1ccc(C(F)(F)F)cc1)c1csc(-c2ccncc2)n1	none
Cc1ccc2oc(=O)c3cnn(CC(=O)NC4CCC(C)CC4)c3c2c1 (stereo not drawn)	none | Gli antag conf inactive | Gli cytotox inactive | Wnt3a cs inactive
COc1ccc(/C=C/S(=O)(=O)NC2CCCC2)c(CNC(=O)OC(C)(C)C)c1	none (no result: NCOA3 inh, Gli-Sufu antag, NR5A2 inv ag, NCOA1 inh)
COc1cccc(-c2ccc(CC[C@H]3O[C@H]4CC[C@@H](CO)O[C@H]4C[C@H]3NC(=O)c3cnccn3)cc2)c1	none (no result: NCOA3 inh, Gli-Sufu antag, NR5A2 inv ag, NCOA1 inh)
COc1ccc(C)cc1-n1nnnc1SCc1cc(=O)n2cc(C)ccc2n1	Gli-Sufu antag 58 | Gli antag conf 57 | Gli cytotox 37 | Wnt3a cs inactive
COc1ccc(NC(=O)/C(C#N)=C\c2cc(C)n(-c3ccc4c(c3)OCO4)c2C)cc1	Gli-Sufu antag 64 | Gli antag conf 56 | Gli cytotox 56 | Wnt3a cs inactive
COc1ccc(C(CNC(=O)C(=O)Nc2ccc3c(c2)OCO3)N2CCN(C)CC2)cc1 (stereo not drawn)	none
CC1=NN(c2ccccc2)C(=O)/C1=C\N1CC(C)OC(C)C1 (stereo not drawn)	Gli-Sufu antag 98 | Gli antag conf inactive | Gli cytotox inactive | Wnt3a cs inactive
Cc1cn([C@@H](CCCCNC(=O)OC(C)(C)C)C(=O)NCCCCCCCCCCC(=O)N2CCN(C(=O)OC(C)(C)C)CC2)nn1	NCOA3 inh 64, Gli-Sufu antag 60 (no result: SRC2 inh, NR2F2 inh) | Gli antag conf 59 | Gli cytotox 36 | Wnt3a cs inactive
CC1CCC(C(C)C)C(OCC(O)CN2CCCC(C)C2)C1 (stereo not drawn)	none
CC1(C)CC(=O)c2c(noc2-c2ccccc2)C1	Gli-Sufu antag 75 | Gli antag conf inactive | Gli cytotox 28 | Wnt3a cs inactive
CCSc1nnc(Cn2c(=O)sc3ccccc32)n1-c1ccccc1C	none
CCC(=O)Nc1ccc2c(c1)C(=O)N(C)[C@@H]1CC[C@@H](CC(=O)NCc3ccc(OC)cc3)O[C@H]1CO2	none (no result: NCOA3 inh, Gli-Sufu antag, NR5A2 inv ag, NCOA1 inh)
COc1cc(/C=C2/NC(=O)N(Cc3ccccc3F)C2=O)ccc1Oc1ccc([N+](=O)[O-])cn1	none
COc1cc(/C=C2/NC(=O)N(Cc3ccccc3F)C2=O)ccc1O	Gli-Sufu antag 71 | Gli antag conf 54 | Gli cytotox inactive | Wnt3a cs 37
COC(=O)c1cc2ccsc2n1Cc1nc(-c2ccc(OC)cc2)oc1C	none
COC(=O)c1cc(C(=O)c2ccc(Cl)cc2)n2c(=O)/c(=C\N(C)C)sc12	Gli-Sufu antag 57 | Gli antag conf inactive | Gli cytotox inactive | Wnt3a cs inactive
Cc1cc(C)c(/C=N/NC(=O)c2nnn(-c3nonc3N)c2COc2ccc(F)cc2)c(C)c1	none | Gli antag conf inactive | Gli cytotox inactive | Wnt3a cs inactive
O=C(C[n+]1cc(-c2ccccc2)n2c1CCCCC2)c1ccc(Cl)cc1	Gli-Sufu antag 58 | Gli antag conf 49 | Gli cytotox inactive | Wnt3a cs inactive
CCCn1c(-c2cccs2)nc2c1c(=O)[nH]c(=O)n2Cc1ccccc1	none
Cc1ccc(NC(=S)NNC(=O)CSc2nnc(SCc3cccc4ccccc34)s2)cc1	none (no result: NCOA3 inh, Gli-Sufu antag, NR5A2 inv ag, NCOA1 inh)
Nc1ccc(C(=O)N/N=C\c2cc(N=Nc3cccc4ccccc34)ccc2O)cc1	Gli-Sufu antag 67 | Gli antag conf 65 | Gli cytotox 40 | Wnt3a cs 59
CC1CCC(C(C)C)C(OCC(O)CN2CCOCC2)C1 (stereo not drawn)	none | Gli antag conf inactive | Gli cytotox inactive | Wnt3a cs inactive
